PubChem BioAssay AID1159580 (chemical genetic matrix, 2015)
Where “and” joins values, the source holds several entries; their conditions need not be identical. Equal values may be shown once. In all, about 5,500 compounds went through this assay and about 2,000 (36%) were called active. Roughly 18% stayed inconclusive and do not appear here. No stated cut-off is given here; in the data, active means normalized growth mostly below about 0.91 (no sharp cut-off); inconclusive means no clear call, values can overlap the other calls; inactive means mostly above about 0.92. The list shows a part of the results.

Assay: chemical genetic growth profiling, strain panel (AID 1159580);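 further: tested at 20 µM; growth read once vehicle control cultures reached saturation at 30 °C; 1 = growth at the plate median or of vehicle wells; lower values mean less growth of the strain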
Settings: S. cerevisiae deletion strains, growth OD

Measured: normalized growth

CCCCN1CCCCC1C(=O)Nc1c(C)cccc1C (configuration not stated)
inactive: locus YAL013W, strain DEP1, hits give low values 1.02 | locus YAL021C, strain ccr4, hits give low values 0.992 | locus YAL026C, strain drs2, hits give low values 1.01 | locus YAL030W, strain snc1, hits give low values 0.991 | locus YBL061C, strain skt5, hits give low values 0.992 | locus YBR009C, strain hhf1, hits give low values 0.976 | locus YBR021W, strain FUR4, hits give low values 1.01 | locus YBR023C, strain chs3, hits give low values 0.977 | locus YBR171W, strain sec66, hits give low values 0.991 | locus YBR229C, strain ROT2, hits give low values 1.02 | locus YBR231C, strain swc5, hits give low values 0.995 | locus YBR279W, strain paf1, hits give low values 0.994 | locus YCL011C, strain gbp2, hits give low values 0.986 | locus YCL016C, strain dcc1, hits give low values 1 | locus YCL029C, strain bik1, hits give low values 0.986 | locus YCL061C, strain MRC1, hits give low values 0.981 | locus YCL069W, strain vba3, hits give low values 0.99 | locus YCR088W, strain abp1, hits give low values 0.986 | locus YDL005C, strain med2, hits give low values 0.984 | locus YDL035C, strain GPR1, hits give low values 1.03 | locus YDL040C, strain nat1, hits give low values 1 | locus YDL074C, strain BRE1, hits give low values 1.01 | locus YDL101C, strain DUN1, hits give low values 1.01 | locus YDL134C, strain PPH21, hits give low values 1.01 | locus YDL185W, strain tfp1, hits give low values 0.995 | locus YDL192W, strain arf1, hits give low values 1 | locus YDR001C, strain nth1, hits give low values 0.978 | locus YDR069C, strain doa4, hits give low values 0.972 | locus YDR101C, strain arx1, hits give low values 1 | locus YDR137W, strain rgp1, hits give low values 0.965 | locus YDR150W, strain NUM1, hits give low values 1.02 | locus YDR159W, strain sac3, hits give low values 0.984 | locus YDR162C, strain NBP2, hits give low values 1.02 | locus YDR195W, strain ref2 0.967 | locus YDR297W, strain sur2, hits give low values 0.986 | locus YDR318W, strain mcm21, hits give low values 0.995 | locus YDR334W, strain swr1, hits give low values 0.969 | locus YDR335W, strain msn5, hits give low values 0.987 | locus YDR388W, hits give low values 0.986 | locus YDR392W, strain spt3, hits give low values 0.991 | locus YDR502C, strain sam2, hits give low values 1 | locus YEL003W, strain gim4, hits give low values 0.983 | locus YEL037C, strain rad23, hits give low values 0.993 | locus YEL061C, strain CIN8 (second series), hits give low values 0.973 | locus YEL061C, strain CIN8, hits give low values 1.01 | locus YER015W, strain faa2, hits give low values 0.992 | locus YER016W, strain bim1, hits give low values 0.987 | locus YER110C, hits give low values 0.995 | locus YER111C, strain swi4, hits give low values 1.01 | locus YER155C, strain BEM2 (second series), hits give low values 0.997 | locus YER155C, strain BEM2, hits give low values 1 | locus YER167W, strain BCK2, hits give low values 1.03 | locus YFR010W, strain ubp6, hits give low values 0.974 | locus YGL078C, strain dbp3, hits give low values 0.996 | locus YGL086W, strain mad1, hits give low values 1.01 | locus YGL167C, strain pmr1, hits give low values 0.992 | locus YGL173C, strain kem1, hits give low values 1.01 | locus YGL227W, strain vid30, hits give low values 0.973 | locus YGL240W, strain doc1, hits give low values 0.98 | locus YGL248W, strain PDE1, hits give low values 1.02 | locus YGL253W, strain hxk2, hits give low values 0.994 | locus YGR078C, strain PAC10, hits give low values 1.01 | locus YGR135W, strain pre9, hits give low values 0.997 | locus YGR229C, strain SMI1, hits give low values 1.01 | locus YGR252W, strain gcn5, hits give low values 1.06 | locus YHR013C, strain ard1, hits give low values 0.988 | locus YHR027C, strain rpn1, hits give low values 0.99 | locus YHR030C, strain SLT2, hits give low values 1.01 and 0.987 | locus YHR079C, strain IRE1 (second series), hits give low values 0.99 | locus YHR079C, strain IRE1, hits give low values 0.975 | locus YHR094C, strain hxt1, hits give low values 0.997 | locus YHR129C, strain ARP1, hits give low values 1.01 | locus YHR142W, strain chs7, hits give low values 0.999 | locus YHR200W, strain rpn10, hits give low values 0.986 | locus YIL066C, strain RNR3, hits give low values 1.01 | locus YIL073C, strain SPO22, hits give low values 0.989 | locus YIL125W, strain kgd1, hits give low values 0.997 | locus YIR030C, strain dcg1, hits give low values 0.992 | locus YJL092W, strain hpr5, hits give low values 0.969 | locus YJL095W, strain BCK1 (second series), hits give low values 0.995 | locus YJL095W, strain BCK1, hits give low values 1 and 0.971 | locus YJL115W, strain asf1, hits give low values 0.998 | locus YJL129C, strain trk1, hits give low values 0.966 | locus YJL134W, strain LCB3, hits give low values 1.01 | locus YJL154C, strain vps35, hits give low values 0.991 | locus YJL164C, strain tpk1, hits give low values 0.978 | locus YJL166W, strain qcr8, hits give low values 0.994 | locus YJL168C, strain set2, hits give low values 0.99 | locus YJL187C, strain SWE1 (second series), hits give low values 1.01 | locus YJL187C, strain SWE1, hits give low values 0.99 | locus YJR043C, strain POL32, hits give low values 1.01 | locus YJR066W, strain TOR1, hits give low values 0.957
